Measured values from PubChem BioAssay (NCATS).
Inconclusive results are not listed. Activity calls are given as the source filed them. Unless noted, calls come from the whole dose curve; as a rule, active = well fitted curve in either direction with a large enough effect (not every such curve was filed as active); inconclusive = small, poorly fitted or top-dose-only effect, or another doubt; inactive = flat fitted curve, though single readings scatter.

Tests used:
[1] = molecular target: Lysosomal acid glucosylceramidase (Homo sapiens) (UniProt P04062); experiment: Glucocerebrosidase-p2 (AID 348; in the data active = potency below about 10 µM; note: potency is the fitted concentration of half-maximal effect); conditions: purified GBA, blue fluorogenic substrate, 40 min
Lysosomal acid glucosylceramidase (Homo sapiens), sequence (P04062 whole entry, looked up): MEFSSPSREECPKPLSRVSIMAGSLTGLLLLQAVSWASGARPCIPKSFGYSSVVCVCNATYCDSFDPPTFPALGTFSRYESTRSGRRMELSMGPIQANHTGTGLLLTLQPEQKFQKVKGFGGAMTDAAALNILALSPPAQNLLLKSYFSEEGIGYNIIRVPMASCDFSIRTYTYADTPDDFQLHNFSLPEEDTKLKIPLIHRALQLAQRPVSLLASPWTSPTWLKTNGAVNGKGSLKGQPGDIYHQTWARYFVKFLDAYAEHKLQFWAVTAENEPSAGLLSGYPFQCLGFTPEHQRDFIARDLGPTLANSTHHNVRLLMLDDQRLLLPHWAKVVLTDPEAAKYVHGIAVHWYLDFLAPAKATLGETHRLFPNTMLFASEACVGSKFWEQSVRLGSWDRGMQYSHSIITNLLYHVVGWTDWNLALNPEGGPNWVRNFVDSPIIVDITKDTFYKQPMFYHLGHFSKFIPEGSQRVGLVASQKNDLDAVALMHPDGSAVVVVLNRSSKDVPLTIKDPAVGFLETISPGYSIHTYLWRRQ
Procedure, shortened: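 Compounds titrated from 0.6 nM upwards against 0.2 nM enzyme in pH 5.9 citric acid/KH2PO4, taurocholate, tween-20; blue fluorogenic substrate 80 uM, 40 min room temperature, stopped and read Ex 365/Em 440 for AC50.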

[2] = AP1 Signaling Pathway (AID 357); conditions: ME-180 AP-1-bla reporter, EGF-induced, beta-lactamase ratio, 5 h; at 7.69 µM (top of the series) unless noted; note: % is set by controls: 0 for no effect and ±100 for the full control effect
Procedure, shortened: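 ME-180 cells with beta-lactamase reporter under AP-1 response element, stimulated with EC50 EGF; compounds tested in titration series, 5 h at 37 °C. CCF4 substrate added 2.5 h at room temperature; 460/530 nm emission ratio gave %activity and AC50.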

[3] = molecular target: Cytochrome P450 1A2 (Homo sapiens) (UniProt P05177); experiment: p450-cyp1a2 (AID 410; calls by dose curve; note: potency is the fitted concentration of half-maximal effect); conditions: recombinant CYP1A2, luciferin-ME demethylation, luminescence; series mostly up to 57 µM
Cytochrome P450 1A2 (Homo sapiens), sequence (P05177 whole entry, looked up): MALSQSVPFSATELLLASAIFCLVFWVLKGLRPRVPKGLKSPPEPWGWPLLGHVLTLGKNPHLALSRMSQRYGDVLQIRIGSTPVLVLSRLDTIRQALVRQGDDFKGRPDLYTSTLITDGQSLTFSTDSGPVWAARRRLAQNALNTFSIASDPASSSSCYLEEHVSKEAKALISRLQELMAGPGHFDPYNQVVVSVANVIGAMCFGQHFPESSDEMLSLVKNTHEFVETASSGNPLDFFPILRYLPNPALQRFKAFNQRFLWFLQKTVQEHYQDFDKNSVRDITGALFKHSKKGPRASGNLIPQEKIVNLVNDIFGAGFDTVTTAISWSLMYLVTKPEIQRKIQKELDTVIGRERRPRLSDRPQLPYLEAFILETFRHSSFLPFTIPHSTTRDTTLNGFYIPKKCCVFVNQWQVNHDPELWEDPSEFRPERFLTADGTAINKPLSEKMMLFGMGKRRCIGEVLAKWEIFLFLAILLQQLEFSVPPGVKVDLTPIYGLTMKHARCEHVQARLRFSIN
Procedure, shortened: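 Human CYP1A2 (20nM) demethylated Luciferin-ME at its Km (100uM) in 100mM KPO4. After 10 min compound preincubation, NADPH regeneration ran the reaction 60 min at room temperature. Luciferin was read by luminescence, normalized to 57 uM furafylline.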

[4] = NFAT Signaling Pathway (AID 444); conditions: Jurkat NFAT-bla M1, carbachol, beta-lactamase ratio, 5 h; at 7.69 µM (top of the series) unless noted;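 note: carbachol stimulus at about its EC50 of 1 µM final; % is set by controls: 0 for no effect and ±100 for the full control effect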
Procedure, shortened: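 Read-out: CCF4 FRET ratio (460 nm/530 nm) after 1 h RT dye loading, used for %activity and AC50 from titration series. Cells: Jurkat NFAT-β-lactamase/M1 line, treated with compound plus 1 uM carbachol for 5 h, 37 °C.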

[5] = Stat Signaling Pathway (AID 446); conditions: ME-180 (cervical carcinoma) SIE beta-lactamase reporter, IL-6 stimulated, 5 h; at 7.69 µM (top of the series) unless noted;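 note: ME-180 cervical cancer cells given 40 pM IL-6 alongside compound; SIE-controlled beta-lactamase reporter measured as 460/530 nm FRET emission ratio; % is set by controls: 0 for no effect and ±100 for the full control effect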
Procedure, shortened: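 IL-6/STAT signaling read in ME-180 cells via an SIE beta-lactamase reporter. Stimulus was 40 pM IL-6 (its AC50) for 5 hrs, so both activation and inhibition register.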

[6] = molecular target: Glucocorticoid receptor (Homo sapiens) (UniProt P04150); experiment: GR-GFP Redistribution (AID 450;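 active = compounds whose dose series gives a full or clear partial fitted curve of increased nuclear translocation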; note: potency is the fitted concentration of half-maximal effect); conditions: U2OS GR-GFP nuclear translocation, laser cytometry, 2 h
Glucocorticoid receptor (Homo sapiens), sequence (P04150 whole entry, looked up, the tested form may be a part): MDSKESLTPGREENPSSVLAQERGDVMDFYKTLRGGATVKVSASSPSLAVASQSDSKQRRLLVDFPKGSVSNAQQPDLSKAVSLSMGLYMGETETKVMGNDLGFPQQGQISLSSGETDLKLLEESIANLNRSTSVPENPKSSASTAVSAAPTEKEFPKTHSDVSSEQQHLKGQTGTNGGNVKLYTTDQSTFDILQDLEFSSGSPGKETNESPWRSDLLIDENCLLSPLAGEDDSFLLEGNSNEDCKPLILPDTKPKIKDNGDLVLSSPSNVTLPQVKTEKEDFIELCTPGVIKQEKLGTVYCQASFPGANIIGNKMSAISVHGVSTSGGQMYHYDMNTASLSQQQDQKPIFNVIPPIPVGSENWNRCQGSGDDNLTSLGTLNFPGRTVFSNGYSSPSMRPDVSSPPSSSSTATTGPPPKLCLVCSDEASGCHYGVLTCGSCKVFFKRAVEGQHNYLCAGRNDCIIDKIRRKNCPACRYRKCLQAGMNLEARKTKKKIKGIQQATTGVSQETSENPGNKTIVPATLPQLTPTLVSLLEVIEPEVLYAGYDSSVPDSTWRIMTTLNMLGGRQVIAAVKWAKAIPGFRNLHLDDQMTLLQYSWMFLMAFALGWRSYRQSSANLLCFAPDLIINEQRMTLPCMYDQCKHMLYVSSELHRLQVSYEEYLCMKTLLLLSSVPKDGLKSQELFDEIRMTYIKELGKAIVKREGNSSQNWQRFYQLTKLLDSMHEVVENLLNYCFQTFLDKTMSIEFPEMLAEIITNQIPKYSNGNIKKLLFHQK

[7] = molecular target: Glucocorticoid receptor (Homo sapiens) (UniProt P04150); experiment: GR-EFC Redistribution (AID 451; calls by dose curve; note: potency is the fitted concentration of half-maximal effect); conditions: CHO-K1 GR-EFC translocation, beta-gal luminescence, 2 h
Procedure, shortened: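 Translocation of GR-ED fusion to nuclear EA restores b-gal, read by luminescence after 1 h room-temperature detection. Engineered CHO-K1 biosensor cells, 1,000/well, exposed 2 h at 37 C to titrations up to 46 uM final.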

[8] = molecular target: Mitogen-activated protein kinase 10 (Mus musculus) (UniProt Q61831); experiment: JNK3 AlphaScreen Assay (AID 530); conditions: JNK3 lysate, c-Jun phosphorylation; series mostly up to 57.1 µM;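 note: kinase came from lysate of stimulated human HepG2 cells; signal reports phosphorylation of biotinylated GST-cJun 1-79 at Ser73 with 10 µM ATP; % is set by controls: 0 for no effect and ±100 for the full control effect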
Procedure, shortened: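 Room-temperature AlphaScreen kinase assay; pre-activated HepG2 lysate as JNK3 source, biotin-GST-cJun(1-79) substrate, 10 uM ATP, compound 15 min preincubation.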

[9] = molecular target: Cytochrome P450 3A4 (Homo sapiens) (UniProt P08684); experiment: qHTS Assay for Inhibitors and Substrates of Cytochrome P450 3A4 (AID 884; active = well fitted curve in the direction sought with a large enough effect; an effect the other way counts as inactive or inconclusive; note: potency is the fitted concentration of half-maximal effect; nearly all actives have a fitted effect of over 50% in size); conditions: recombinant CYP3A4, Luciferin-PPXE luminescence; series mostly up to 57.1 µM
Cytochrome P450 3A4 (Homo sapiens), sequence (P08684 whole entry, looked up): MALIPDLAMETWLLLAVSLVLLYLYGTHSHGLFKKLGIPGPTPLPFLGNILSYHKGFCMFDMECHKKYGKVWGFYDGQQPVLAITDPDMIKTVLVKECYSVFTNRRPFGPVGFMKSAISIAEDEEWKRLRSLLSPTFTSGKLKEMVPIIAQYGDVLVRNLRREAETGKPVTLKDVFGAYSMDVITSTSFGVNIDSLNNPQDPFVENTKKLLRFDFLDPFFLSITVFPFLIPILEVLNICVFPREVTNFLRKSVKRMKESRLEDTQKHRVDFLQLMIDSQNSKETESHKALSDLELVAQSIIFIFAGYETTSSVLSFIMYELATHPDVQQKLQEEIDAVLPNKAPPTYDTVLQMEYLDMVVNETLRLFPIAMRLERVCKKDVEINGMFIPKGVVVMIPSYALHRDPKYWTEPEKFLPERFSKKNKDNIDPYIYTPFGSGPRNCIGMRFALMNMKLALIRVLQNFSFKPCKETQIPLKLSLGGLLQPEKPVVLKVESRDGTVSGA
Procedure, shortened: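 20 nM human CYP3A4 with 25 uM Luciferin-PPXE (at KM) in 200 mM KPO4, preincubated 10 min with compound; NADPH regeneration started a 60 min RT reaction. Luciferin detected by luminescence, normalized to 57 uM ketoconazole as full inhibition.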

[10] = molecular target: Cytochrome P450 3A4 (Homo sapiens) (UniProt P08684); experiment: qHTS Assay for Activators of Cytochrome P450 3A4 (AID 885; active = well fitted curve in the direction sought with a large enough effect; an effect the other way counts as inactive or inconclusive; note: nearly all actives have a fitted effect of over 65% in size); conditions: recombinant CYP3A4, Luciferin-PPXE luminescence, 60 min; series mostly up to 57.1 µM
Procedure, shortened: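 Quantitative HTS format: compounds preincubated with 20nM human CYP3A4 and Luciferin-PPXE substrate at KM, reaction started by NADPH regeneration, stopped after 60 min, luciferase luminescence read 20 min later.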

[11] = Confirmation and Secondary Assay for Modulators of Hemoglobin Beta Chain Splicing at IVS2 654 locus (AID 910; active = well fitted curve in the direction sought with a large enough effect; an effect the other way counts as inactive or inconclusive;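 note: HeLa cells stably carrying EGFP split by mutant beta-globin IVS2-654 intron; per-well total GFP intensity by laser scanning cytometry after 2-day treatment; % of control where 0% means no effect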); conditions: HeLa EGFP-654 splicing reporter, GFP fluorescence, 48 h; series mostly up to 38.3 µM
Procedure, shortened: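 Readout: per-well total peak green fluorescence (488 nm ex, 500–520 nm em) from objects 5–250 µm, reflecting correct splicing of an EGFP-654 reporter. Compounds were applied for 2 days at 37 °C to overnight-plated HeLa EGFP-654 cells; controls were DMSO and 500 nM IVS2-654 PNA.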

[12] = Confirmation and Secondary Assay for Modulators of Hemoglobin Beta Chain Splicing at IVS2 705 locus (AID 930; active = well fitted curve in the direction sought with a large enough effect; an effect the other way counts as inactive or inconclusive;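 note: HeLa cells stably expressing the EGFP-705 splicing reporter; GFP fluorescence per well restored by corrected splicing of the IVS2-705 intron in EGFP; % of control where 0% means no effect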); conditions: HeLa EGFP-705 splicing reporter, GFP fluorescence, 48 h; series mostly up to 38.3 µM
Procedure, shortened: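 Assay measures total GFP intensity per well in HeLa EGFP-705 cells after 2 days with compound; mis-splicing normally truncates EGFP, so fluorescence indicates corrected splicing.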

[13] = qHTS Assay for Lipid Storage Modulators (AID 1519; calls by dose curve); conditions: Drosophila S3 cells, BODIPY lipid droplet/cell ratio, laser cytometry, cells loaded with oleic acid; for activity change, negative = inhibition: at 57.5 µM (top of the series)
Procedure, shortened: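 Cells seeded at 5,000 per well were treated with compounds over a concentration series and loaded with oleic acid (400 uM, as added). Lipid droplet fluorescence (488 nm excitation, 500-530 nm channel) was read by laser-scanning cytometry and normalized to 20 uM Triacsin C.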

[14] = Primary qHTS for small molecule stabilizers of the endoplasmic reticulum resident proteome: Secreted ER Calcium Modulated Protein (SERCaMP) assay (AID 1508630; active = well fitted curve in the direction sought with a large enough effect; an effect the other way counts as inactive or inconclusive; note: % is set by controls: 0 for no effect and ±100 for the full control effect); conditions: SH-SY5Y GLuc-SERCaMP (Gaussia luciferase released on ER calcium loss) secretion, thapsigargin, luminescence; series mostly up to 38.4 µM
Procedure, shortened: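 GLuc-SERCaMP-expressing SH-SY5Y cells, pretreated 16 h with compound, are challenged with thapsigargin to empty ER calcium stores; after 4 h, coelenterazine is added directly to the medium and luminescence is imaged.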

[15] = molecular target: 3',5'-cyclic-AMP phosphodiesterase 4B (Homo sapiens) (UniProt Q07343); experiment: qHTS Assay for Inhibitors of PDE-IV (AID 607; active = well fitted activation curve with a large enough effect in the main read-out, with a control signal flat, not every such curve was filed as active; note: % of control where 0% means no effect); conditions: HEK293 ACTOne CNG channel cells, membrane potential fluorescence; series mostly up to 22.9 µM
3',5'-cyclic-AMP phosphodiesterase 4B (Homo sapiens), sequence (Q07343 whole entry, looked up): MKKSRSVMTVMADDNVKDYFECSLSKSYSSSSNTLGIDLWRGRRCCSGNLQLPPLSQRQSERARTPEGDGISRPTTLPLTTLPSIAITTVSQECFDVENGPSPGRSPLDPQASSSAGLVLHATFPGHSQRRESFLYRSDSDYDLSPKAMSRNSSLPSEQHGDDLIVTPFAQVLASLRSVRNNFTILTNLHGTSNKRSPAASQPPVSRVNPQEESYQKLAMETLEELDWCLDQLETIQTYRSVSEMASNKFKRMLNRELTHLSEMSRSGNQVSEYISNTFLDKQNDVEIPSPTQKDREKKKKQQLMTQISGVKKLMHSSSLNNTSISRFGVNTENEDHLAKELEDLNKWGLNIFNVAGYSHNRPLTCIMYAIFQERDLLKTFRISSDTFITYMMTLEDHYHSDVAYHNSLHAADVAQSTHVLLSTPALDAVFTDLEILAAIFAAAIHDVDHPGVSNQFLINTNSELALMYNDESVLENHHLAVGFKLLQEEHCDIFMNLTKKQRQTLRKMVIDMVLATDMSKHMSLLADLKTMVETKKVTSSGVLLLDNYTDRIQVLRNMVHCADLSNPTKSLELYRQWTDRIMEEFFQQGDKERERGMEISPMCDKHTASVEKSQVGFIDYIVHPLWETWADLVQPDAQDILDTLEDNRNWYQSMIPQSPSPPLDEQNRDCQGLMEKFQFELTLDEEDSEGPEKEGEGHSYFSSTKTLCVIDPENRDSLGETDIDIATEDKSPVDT
Procedure, shortened: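 Live HEK293 cells with a modified cyclic nucleotide-gated (CNG) channel report intracellular cAMP via membrane-potential dye fluorescence (ex 535/em 590 nm). Endogenous PDE-IV was targeted. Compounds were tested at up to 22.9 uM final; RO 20-1724 100 uM served as control.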

[16] = molecular target: Cytochrome P450 2C9 (Homo sapiens) (UniProt P11712); experiment: qHTS Assay for Inhibitors and Substrates of Cytochrome P450 2C9 (AID 883; active = well fitted curve in the direction sought with a large enough effect; an effect the other way counts as inactive or inconclusive; note: % is set by controls: 0 for no effect and ±100 for the full control effect; nearly all actives have a fitted effect of over 60% in size); conditions: recombinant CYP2C9, luciferin-H luminescence, 60 min; series mostly up to 57.1 µM
Cytochrome P450 2C9 (Homo sapiens), sequence (P11712 whole entry, looked up): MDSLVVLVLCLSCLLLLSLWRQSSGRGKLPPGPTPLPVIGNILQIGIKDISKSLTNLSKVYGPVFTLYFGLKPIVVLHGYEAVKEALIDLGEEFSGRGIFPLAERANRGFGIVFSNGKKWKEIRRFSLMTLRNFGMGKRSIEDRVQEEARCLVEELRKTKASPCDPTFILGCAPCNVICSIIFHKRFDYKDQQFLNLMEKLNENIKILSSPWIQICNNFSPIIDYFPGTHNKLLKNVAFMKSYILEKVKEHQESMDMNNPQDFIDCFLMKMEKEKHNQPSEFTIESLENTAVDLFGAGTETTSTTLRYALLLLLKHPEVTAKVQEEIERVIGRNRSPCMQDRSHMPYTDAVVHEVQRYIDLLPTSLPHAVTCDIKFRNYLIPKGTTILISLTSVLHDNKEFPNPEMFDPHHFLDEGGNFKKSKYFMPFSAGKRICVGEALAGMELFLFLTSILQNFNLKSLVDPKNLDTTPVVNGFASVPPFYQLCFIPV
Procedure, shortened: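 Turnover of Luciferin-H (100uM, KM) by 10nM human CYP2C9 was measured over 60 min at 37C with NADPH regeneration; inhibitors and some substrates reduce luminescence. Data normalized to sulphaphenazole 57uM.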

[17] = molecular target: Cytochrome P450 2C19 (Homo sapiens) (UniProt P33261); experiment: qHTS Assay for Inhibitors and Substrates of Cytochrome P450 2C19 (AID 899; active = well fitted curve in the direction sought with a large enough effect; an effect the other way counts as inactive or inconclusive; note: nearly all actives have a fitted effect of over 60% in size; note: potency is the fitted concentration of half-maximal effect); conditions: recombinant CYP2C19, luciferin-H EGE luminescence; series mostly up to 57.1 µM
Cytochrome P450 2C19 (Homo sapiens), sequence (P33261 whole entry, looked up): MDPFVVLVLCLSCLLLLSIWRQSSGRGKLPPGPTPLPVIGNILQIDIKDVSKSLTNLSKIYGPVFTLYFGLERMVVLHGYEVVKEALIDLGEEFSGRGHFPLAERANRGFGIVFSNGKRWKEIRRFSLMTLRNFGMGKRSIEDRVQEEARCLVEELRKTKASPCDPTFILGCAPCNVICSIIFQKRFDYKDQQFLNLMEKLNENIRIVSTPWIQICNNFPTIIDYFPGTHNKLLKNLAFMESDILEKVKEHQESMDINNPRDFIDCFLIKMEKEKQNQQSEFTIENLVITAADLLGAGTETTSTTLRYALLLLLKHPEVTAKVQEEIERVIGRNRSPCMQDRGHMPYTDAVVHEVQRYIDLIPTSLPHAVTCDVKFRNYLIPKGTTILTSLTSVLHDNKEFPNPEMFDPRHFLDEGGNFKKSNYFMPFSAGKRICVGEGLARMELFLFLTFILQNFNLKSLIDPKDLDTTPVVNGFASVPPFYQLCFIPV
Procedure, shortened: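 Reactions contain 5nM enzyme, 10uM Luciferin-H EGE (KM) and 50mM KPO4; compound preincubates 10 min at 37C, NADPH regeneration starts turnover for 60 min. Luminescence after detection reagent gives activity.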

[18] = measured here: cell count channel max response
[19] = measured here: lipid channel max response

c1ccc2c(-n3ccnc3)nc(-c3ccoc3)nc2c1
inactive: Potency [1] > 11.4 µM | activity change, negative = inhibition [2] -13.9% | activity change, negative = inhibition [4] 3.28% | activity, negative = inhibition [5] 7.69% | Potency [6] > 46 µM | Potency [7] > 46 µM | outcome [8] | Potency [10] | outcome [11] | outcome [12] | activity change, negative = inhibition [13] 9.53% | Potency [14]
22.4%: max response [13, 19]
10.7%: max response [13, 18]
active: Potency [3] 0.501 µM | Potency [9] 0.199 µM

O=c1c(-c2ccc(F)cc2)nc2cnc(N3CCOCC3)nc2n1C[C@H]1CCCO1
-2.6%: max response [13, 19]
active: Potency [3] 1.58 µM
inactive: Potency [1] > 11.4 µM | activity change, negative = inhibition [2] 9.7% | activity change, negative = inhibition [4] 1.18% | activity, negative = inhibition [5] 29.2% | Potency [6] > 9.22 µM | Potency [7] > 46 µM | outcome [8] | Potency [15] | Potency [16] | Potency [17] | activity change, negative = inhibition [13] -21.9% | Potency [14]
16.8%: max response [13, 18]

Cc1nc2cnc(Oc3cccc(Cl)c3)nc2n(CCC#N)c1=O
19.7%: max response [13, 18]
26.1%: max response [13, 19]
active: Potency [3] 15.8 µM
inactive: Potency [1] > 11.4 µM | activity change, negative = inhibition [2] -16% | activity change, negative = inhibition [4] 1.8% | activity, negative = inhibition [5] -7.79% | Potency [6] > 9.22 µM | Potency [7] > 46 µM | outcome [8] | Potency [15] | Potency [10] | activity change, negative = inhibition [13] 3.95% | Potency [14]

COc1cccc(-c2ccc3ncnc(NC4CCNCC4)c3c2)c1
active: Potency [3] 20 µM | Potency [17] 6.31 µM
-3.29%: max response [13, 18]
inactive: Potency [1] > 11.4 µM | activity change, negative = inhibition [2] 2.29% | activity change, negative = inhibition [4] 13.6% | activity, negative = inhibition [5] -1.25% | Potency [6] > 46 µM | Potency [7] > 46 µM | outcome [8] | Potency [15] | Potency [10] | outcome [11] | outcome [12] | activity change, negative = inhibition [13] 7.49% | Potency [14]
2.37%: max response [13, 19]

COc1ccc2[nH]cc(CCNc3cc(-c4ccccc4C(F)(F)F)ncn3)c2c1
inactive: Potency [1] > 11.4 µM | activity change, negative = inhibition [2] -26.7% | activity change, negative = inhibition [4] 14% | activity, negative = inhibition [5] 0.643% | Potency [6] > 46 µM | Potency [7] > 46 µM | outcome [8] | Potency [15] | Potency [10] | outcome [11] | outcome [12] | activity change, negative = inhibition [13] 6.48% | Potency [14]
active: Potency [3] 10 µM | Potency [9] 5.01 µM
-3.31%: max response [13, 18]
0.275%: max response [13, 19]

Cn1c(=O)cnc2cnc(Oc3ccccc3)nc21
active: Potency [3] 10 µM
25.3%: max response [13, 19]
18.8%: max response [13, 18]
inactive: Potency [1] > 11.4 µM | activity change, negative = inhibition [2] 5.77% | activity change, negative = inhibition [4] 4.94% | activity, negative = inhibition [5] -3.04% | Potency [6] > 9.22 µM | Potency [7] > 46 µM | outcome [8] | Potency [15] | activity change, negative = inhibition [13] 3.92% | Potency [14]
